Inconclusive results are not listed. Values without a mark were called inactive. The source made the active and inactive calls. Calls follow the shape of the dose curve; as a rule, active = well fitted inhibition curve with a large enough effect in the signal ratio in the repeat runs, with a control signal flat; inconclusive = weak or mixed curves, or effect the other way; inactive = flat fitted curve, though single readings scatter; the % refers to the signal ratio.
% is scaled to controls: 0 for no effect and ±100 for the full control effect; potency is read from the fitted curve at half-maximal effect.

Sequence of D(2) dopamine receptor (Homo sapiens) (P14416 whole entry, looked up): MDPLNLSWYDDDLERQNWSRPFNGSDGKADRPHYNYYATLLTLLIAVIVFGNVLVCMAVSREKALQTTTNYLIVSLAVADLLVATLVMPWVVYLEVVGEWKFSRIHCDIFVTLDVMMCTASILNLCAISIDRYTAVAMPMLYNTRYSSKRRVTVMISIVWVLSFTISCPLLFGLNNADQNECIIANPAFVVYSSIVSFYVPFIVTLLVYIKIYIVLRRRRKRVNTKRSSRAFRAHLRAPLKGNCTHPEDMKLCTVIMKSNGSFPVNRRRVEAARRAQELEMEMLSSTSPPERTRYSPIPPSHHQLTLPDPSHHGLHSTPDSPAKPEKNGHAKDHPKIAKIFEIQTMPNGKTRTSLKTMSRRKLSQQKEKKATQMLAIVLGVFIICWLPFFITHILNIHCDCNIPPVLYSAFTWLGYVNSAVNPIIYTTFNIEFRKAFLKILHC

The experiment has as its target D(2) dopamine receptor (Homo sapiens) (UniProt P14416). Kind of experiment: Dopamine D2 receptor (DRD2) small molecule antagonists, cell-based qHTS assay (AID 1963595). Conditions: HEK293-DRD2 cAMP HTRF antagonist mode; series mostly up to 92.4 µM; activity change, negative = inhibition: at the top concentration. An excerpt: National Center for Advancing Translational Sciences [NCATS]
Division of Preclinical Innovation [DPI]
U.S. Environmental Protection Agency [EPA]
National Institutes of Environmental Health Sciences [NIEHS]
National Toxicology Program [NTP]
U.S. Food and Drug Administration [FDA]
DRD2 is the D2 subtype of the dopamine receptor, which is coupled to Gi subtype of G protein-coupled receptor. This G protein-coupled receptor inhibits adenylyl cyclase activity. The DRD2-HEK293 cell line stably expressing D2 dopamine receptor can be used for screening agonists and antagonists of interactions between D2 and its ligands. The Hek293-DRD2 cAMP assay is based on HTRF technology. It measures changes of cAMP accumulation in response to Gi coupled GPCR activation or inhibition.
Tox21 Assay Protocol Summary:
DRD2-Hek293 cells were dispensed at 600 cells/3uL/well in 1536-well white plates using a Multidrop Dispenser. After the assay plates were incubated at a 37 C/5% CO2 incubator for 24 h, 1 uL of Ro20-1724 at final concentration of 0.1 mM was transferred to the assay plate by a Flying Reagent Dispenser. Following Ro20-1724 addition, 23 nL of compound dissolved in DMSO, positive controls or DMSO only was added to the assay plates via Wako pintool station. The assay plates were incubated at room temperature for 10 min. Next, 1 uL of mixture of NKH477 (final concentration at 200 nM) and quinpirole (final concentration at 12 nM) was added into the plates. After the assay plates were incubated at room temperature for an additional 30 min, 2.5 ul/well of cAMP-d2 and 2.5 ul/well of anti-cAMP-cryptate were added respectively into the assay plates using a Flying Reagent Dispenser. The plates were incubated at room temperature for 1 h. The fluorescence intensity in the plates was measured at 340 nm excitation and 665 & 620 nm emission by an Envision plate reader.
(In general: In qHTS, concentration-response curves come from the screen itself.)
With `O=S(=O)(Oc1ccc(Cl)cc1Cl)c1ccccc1`, the Potency entry is “inactive”.
For the molecule `O=C(C(=O)c1ccccc1)c1ccccc1`, the “activity change, negative = inhibition” value was 6.76%.
Same read-out and setting: in the case of `CCC/C=C/C=O` it was -4.9%.
Same read-out and setting: to `CCCCC(CC)COCCO` (stereo not given) belongs 4.34%; to `COC(=O)c1ccccc1C(=O)c1ccc(OCCN2CCCCC2)cc1`, 8.87% [at 42.5 µM]; to `C1CCCCC1`, -1%.
`CCCCC(=O)N(C)C`: the “activity change, negative = inhibition” value is -2.41%.
On the same count and under the same terms, to `Cn1c(=O)c2[nH]c(Br)nc2n(C)c1=O` belongs 7.76% [at 42.5 µM].
Take `O=S(=O)(O)CCS`: the Potency result was “inactive”.
As for `C=CCCC=C`, the “activity change, negative = inhibition” value was -7.08%.
On to `COc1ccc(N)c(OC)c1`, for which the “activity change, negative = inhibition” value was 14.1%.
Take `C/C(=C1\CCOC(=O)S1)N(C=O)Cc1cnc(C)nc1N`: the “activity change, negative = inhibition” value was 1.66% [at 42.5 µM].
Same read-out and setting: to `CC(C)(C)NCCO` belongs 13.4%.
Regarding `O=S(=O)(O)c1ccccc1`, the Potency entry was “inactive”.
On to `N#Cc1cc(NC(=O)C(=O)O)c(Cl)c(NC(=O)C(=O)O)c1`, for which the “activity change, negative = inhibition” value is -1.15% [at 42.5 µM].
As for `CN(C)c1ccc(Cc2ccc(N(C)C)cc2)cc1`, the Potency entry was “inactive”.
Regarding `NCCC(O)(P(=O)(O)O)P(=O)(O)O`, the “activity change, negative = inhibition” value was -6% [at 42.5 µM].
With `CC(C)OC(=O)C(C)(C)Oc1ccc(C(=O)c2ccc(Cl)cc2)cc1`, the Potency result is “inactive”.
As for `COc1cc(CCC(C)=O)ccc1O`, the “activity change, negative = inhibition” value was -3.14%.
With `OCCOCCN1CCN(C2=Nc3ccccc3Sc3ccccc32)CC1`, the Potency entry was “inactive”.
Regarding `CC(=O)S[C@H](C(=O)N[C@H]1Cc2ccccc2[C@H]2CCC[C@@H](C(=O)O)N2C1=O)C(C)C`, the “activity change, negative = inhibition” value is -0.533%.
For the molecule `Oc1ccc(/C=C/c2cc(O)cc(O)c2)cc1`, the Potency result is “inactive”.
On the same count and under the same terms, to `O=C(O)c1cc(=O)c2c(OCC(O)COc3cccc4oc(C(=O)O)cc(=O)c34)cccc2o1` belongs “inactive”.
With `Nc1c(Br)cc([N+](=O)[O-])cc1Br`, the “activity change, negative = inhibition” value is -0.12%.
`COc1ccc2nc(N)sc2c1`: the Potency result is “inactive”.
For the molecule `COc1cc(C(=S)N2CCOCC2)cc(OC)c1OC`, the “activity change, negative = inhibition” value is 0.362% [at 42.5 µM].
Still for that read-out and setting: in the case of `CCCOC(=O)C(C)O` (stereo not given) it was -4%; in that of `CCC(CO)CO`, -1.57%.
For `C=CC(=O)OCCOC1C2CCC1C1CC=CC12` (stereo not given), the activity change, negative = inhibition is 7.6% [at 18.9 µM].
On to `CC(C)(C)C(=O)OCOP(=O)(COCCn1cnc2c(N)ncnc21)OCOC(=O)C(C)(C)C`, for which the Potency is 13.3 µM (active).
Consider `ClCCCl`, for which the “activity change, negative = inhibition” value is 0.211%.
Turning to `CC(=O)N1C[C@H](O)C[C@H]1C(=O)O`, the “activity change, negative = inhibition” value was -0.253% [at 42.5 µM].
As to `O=C1NC(=O)[C@@]2(CCOc3ccc(F)cc32)N1`, the “activity change, negative = inhibition” value is 4.58% [at 42.5 µM].
With `CC(C)=C1CC[C@@H](C)CC1=O`, the “activity change, negative = inhibition” value is -5.56%.
Same read-out and setting: in the case of `C1CN(CCOCCN2CCOCC2)CCO1` it was -3.6%; in that of `CC(CO)CO`, 10.8%.
Take `C=C(C)C(=O)OCCC(F)(F)C(F)(F)C(F)(F)C(F)(F)C(F)(F)C(F)(F)F`: the “activity change, negative = inhibition” value was 0.879%.
On the same count and under the same terms, to `NCC1CCCC(CN)C1` (stereo not given) belongs 23.1%.
For `OCCNCCO`, the Potency result is “inactive”.
As for `CC(C)(C)OC=O`, the “activity change, negative = inhibition” value is -4.68%.

Values taken from PubChem BioAssay (Tox21).
